Experimental data reported in PubChem BioAssay.
Active and inactive are the calls of the source.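 How the source made its calls, unless noted: active means inhibition at or above 50% at 10 µM; inactive means inhibition below 50%.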

Experiments:
[1] = inhibitors of TNFa-induced NFkB p65 translocation, primary screen, imaging, HUVEC, MLSMR starter and 10KST1 sets (AID 438;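 active means inhibition above 20% together with a positive visual image hit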;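 further: compound added about 3h40 before a 20 min TNFalpha stimulation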;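 on inhibition: signal is the nuclear over cytoplasmic p65 intensity ratio per well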); settings: HUVEC TNFa-induced p65 nuclear translocation; cell count: measured here: nuclei count (cytotoxicity indicator), at 2.08 µM; inhibition: at 2 µM, stronger effect = higher value, 0% TNFa-plus-vehicle, 100% no-TNFa wells
[2] = inhibitors of mutant huntingtin aggregation, primary screen, imaging, exon1htt(103Q)mCFP cells, high-content imaging (AID 483;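 active means visual image review flags a hit and inhibition of aggregation exceeds 20%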;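 further: compound exposure lasted 3 days before fixation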;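 on nuclei count: percent of the per-plate median nuclei count of sample wells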); settings: exon1htt(103Q)mCFP cell line, aggregate imaging, at 2 µM; inhibition of aggregation: stronger effect = higher value; nuclei count: measured here: cell count, toxicity
[3] = inhibitors of E-selectin induction by TNFa, primary screen, imaging, HUVEC, immunofluorescence, MLSMR starter and 10KST1 sets (AID 487;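 active means visually confirmed hit in the image check and inhibition above 20%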;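 on inhibition: signal is fraction of cell area covered by stained E-selectin grains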;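 on nuclei count: 100% = median nuclei count of all wells on the same plate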); settings: HUVEC TNFalpha-induced E-selectin immunofluorescence imaging, at 2 µM; inhibition: stronger effect = higher value; nuclei count: measured here: cell number, toxicity
[4] = target: Voltage-gated potassium channel subunit beta-2 (Rattus norvegicus) (UniProt P62483); experiment: KvBeta enzyme negative modulators, primary screen, biochemical, NADPH fluorescence (AID 622;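 active means fluorescence slope higher than the sample average by over 3 SD, cut at about -0.22 in these data, passing the limit was not always enough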;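 further: slope of raw intensity against log time taken from 70 to 1610 s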); settings: recombinant KvBeta, 4-cyanobenzaldehyde reduction, at 10 µM, stronger effect = higher value
[5] = target: Voltage-gated potassium channel subunit beta-2 (Rattus norvegicus) (UniProt P62483); experiment: KvBeta positive modulators, primary screen, biochemical, NADPH fluorescence (AID 623;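 active means NADPH fluorescence slope more negative than the mean of all samples by about 3 SD, 99.7% confidence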;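 further: fluorescence intensity change per second fitted from 20 to 320 s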); settings: Recombinant KvBeta, NADPH fluorescence decrease slope, 10 min; at 10 µM; stronger effect = lower value
[6] = target: Alpha-2C adrenergic receptor (Homo sapiens) (UniProt P18825); experiment: modulators of alpha2C/GIRK thallium flux, primary screen, cell-based, HEK293 alpha2C/GIRK1/2 (AID 624;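 active means fluorescence slope after compound addition differing from the mean of all screened samples at 99.7% confidence, in either direction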;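 further: slope of fluorescence ratio to pre-addition baseline per second over 15 to 24 s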); settings: thallium flux BTC fluorescence, at 10 µM, actives lie on both sides
[7] = inhibitors of Sendai virus-induced IRF3 signaling, primary screen, TLR/RLR signaling modifier project, cell-based, Sendai virus stimulus, luciferase, 10K MLSCN set (AID 602276); settings: HEK293 RL24 IRF3 luciferase reporter, at 10 µM, stronger effect = higher value;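 further: firefly luciferase from ISG56 promoter only with Renilla not read in this screen; 0% = Sendai virus plus DMSO and 100% = medium plus DMSO without virus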
[8] = inhibitors of poly I:C-induced TLR3 signaling, primary screen, cell-based, poly I:C stimulus, luciferase, 10K MLSCN set (AID 602277;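 active means inhibition of the reporter signal at or above 50%; inactive means inhibition below 50%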); settings: HEK293-TLR3 RL24 IRF3 luciferase reporter, at 10 µM, stronger effect = higher value

Chain of Voltage-gated potassium channel subunit beta-2 (Rattus norvegicus) (P62483 whole entry, looked up): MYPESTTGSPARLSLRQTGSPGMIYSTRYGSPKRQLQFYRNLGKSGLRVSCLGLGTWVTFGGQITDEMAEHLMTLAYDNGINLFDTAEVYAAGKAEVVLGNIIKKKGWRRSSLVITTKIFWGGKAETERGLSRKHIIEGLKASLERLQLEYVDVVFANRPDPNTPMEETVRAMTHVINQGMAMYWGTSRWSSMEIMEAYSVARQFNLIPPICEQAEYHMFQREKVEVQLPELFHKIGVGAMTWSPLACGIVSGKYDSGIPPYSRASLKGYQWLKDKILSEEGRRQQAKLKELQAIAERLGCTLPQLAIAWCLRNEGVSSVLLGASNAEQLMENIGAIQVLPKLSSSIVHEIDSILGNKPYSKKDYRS
Chain of Alpha-2C adrenergic receptor (Homo sapiens) (P18825 whole entry, looked up): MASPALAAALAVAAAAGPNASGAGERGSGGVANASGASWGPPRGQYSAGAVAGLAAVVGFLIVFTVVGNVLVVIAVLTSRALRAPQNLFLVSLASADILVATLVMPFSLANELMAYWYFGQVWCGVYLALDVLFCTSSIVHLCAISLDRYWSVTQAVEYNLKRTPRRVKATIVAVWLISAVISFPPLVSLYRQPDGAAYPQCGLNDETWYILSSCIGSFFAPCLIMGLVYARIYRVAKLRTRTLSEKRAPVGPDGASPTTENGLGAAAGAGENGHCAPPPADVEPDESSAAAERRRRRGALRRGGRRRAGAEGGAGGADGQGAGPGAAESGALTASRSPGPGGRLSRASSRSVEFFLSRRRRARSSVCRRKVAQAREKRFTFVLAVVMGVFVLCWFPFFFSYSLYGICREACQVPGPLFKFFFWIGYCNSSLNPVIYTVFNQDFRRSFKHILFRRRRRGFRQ

Compound	cell count [1]	inhibition [1]	inhibition of aggregation [2]	nuclei count [2] [%]	inhibition [3]	nuclei count [3] [%]	fluorescence slope [4]	NADPH fluorescence slope [5]	slope [6]	inhibition [7]	inhibition [8]
Cn1c(Cl)nc2ccccc21	467	3.8% (inactive)	12.8% (inactive)	93.2	45.8% (inactive)	93.3	-0.514 (inactive)	-5.9e-05 (inactive)	0.00423 (inactive)	19.3% (inactive)	51% (active)
Cc1cccc(CN2CCC(CNC(=O)C3CCCN(S(=O)(=O)c4cnc[nH]4)C3)CC2)c1 (stereo not drawn)	706	-12.2% (inactive)	10.2% (inactive)	106	-61.1% (inactive)	125	-0.518 (inactive)	-3.2e-05 (inactive)	0.0058 (inactive)	18.8% (inactive)	27.2% (inactive)
COC(=O)c1ccc2c(c1)nc(C)n2CCO	360	-4% (inactive)	-26% (inactive)	139	-23.6% (inactive)	94.3	-0.315 (inactive)	-2.9e-05 (inactive)	0.00466 (inactive)	5.24% (inactive)	12.5% (inactive)
CCOC(=O)C1=C(C)Nc2nc(SCC(=O)OC)nn2C1c1cc(F)cc(F)c1 (stereo not drawn)	432	-15.7% (inactive)	-6.3% (inactive)	96.1	1% (inactive)	96	-0.592 (inactive)	-3.9e-05 (inactive)	0.00688 (inactive)	2.11% (inactive)	8.56% (inactive)
c1ccc(-c2ccc(-c3ccccn3)nn2)nc1	231	11.2% (inactive)	-2.4% (inactive)	67.7	-48.9% (inactive)	121	-0.419 (inactive)	-1.3e-05 (inactive)	0.00636 (inactive)	7.62% (inactive)	70.6% (active)
CC1CCN(CCCNC(=O)c2coc3nc4ccccc4nc23)CC1	311	-0.8% (inactive)	-17.9% (inactive)	110	-33.9% (inactive)	117	-0.351 (inactive)	-3.5e-06 (inactive)	0.00542 (inactive)	-4.6% (inactive)	46.6% (inactive)
Oc1ccc(-c2n[nH]c(=S)n2Cc2ccccc2)cc1	409	9.6% (inactive)	-13.1% (inactive)	109	-75.1% (inactive)	116	-0.485 (inactive)	4.7e-05 (inactive)	0.00348 (inactive)	-8.79% (inactive)	-1.56% (inactive)
Cn1c(=O)c2[nH]c(NCC3CCCO3)nc2n(-c2ccccc2)c1=O (stereo not drawn)	359	-0.4% (inactive)	-11.4% (inactive)	108	-80% (inactive)	116	-0.407 (inactive)	-7.1e-05 (inactive)	0.00463 (inactive)	14% (inactive)	32.3% (inactive)
